Experimental data published in ChEMBL document CHEMBL4888484, “Replenishing the malaria drug discovery pipeline: Screening and hit evaluation of the MMV Hit Generation Library 1 (HGL1) against asexual blood stage Plasmodium falciparum ,using a nano luciferase reporter read-out” (2022).
In all, about 4,800 compounds went through this assay and about 410 (8.5%) showed an effect of 50% or more. The sample as a whole holds a higher share of strong results than the screen did.

System: Plasmodium falciparum
Assay: Confirmatory screen in NF54 pLDH assay, in single point, at 2uM, 72h
Format: functional, Erythrocyte
Conditions: timepoint 72 hour

Row | SMILES | % Inhibition [%]
1 | Cc1cc(CN2C(=O)N[C@@]3(CCCCc4ccccc43)C2=O)no1 | 6
2 | CC(C)NC(=O)C(=O)Nc1nccs1 | -19
3 | Cc1cc2ncc(-n3cncn3)c(-c3ccccc3)n2n1 | 8
4 | O=C(NCC1(Cc2ccccc2)CCC1)N(CCO)C1CC1 | -1
5 | O=C(NC1CCCC1)c1n[nH]c(=O)c2ccccc12 | 7
6 | N=C(N)NCc1ccc(COCc2ccccc2)cc1 | 17
7 | COCCCn1c(NS(=O)(=O)c2ccccc2)c(S(=O)(=O)c2ccc(C)cc2)c2nc3ccccc3nc21 | 49
8 | Cc1ccc2nc(O)c3nnc(C)n3c2c1 | 15
9 | CC(=O)c1cc(-c2cc(O)cc(CC[C@H]3CCCCN3)c2)ccc1O | 85
10 | CC1CC(NC(=O)NC2CS(=O)(=O)c3ccccc32)C(=O)N1c1ccccc1 (stereo unspecified) | -1
11 | CS(=O)(=O)Nc1nc2ccc(NC(=O)c3cc(-c4ccccc4)nc4ccccc34)cc2s1 | 3
12 | CC(C)C(=O)N1N=C(C(C)C)C[C@]1(O)C(F)(F)F | 13
13 | Cc1ccc(S(=O)(=O)c2c(NS(=O)(=O)c3ccccc3)n(CCc3ccccc3)c3nc4ccccc4nc23)cc1 | 102
14 | O=C1c2[nH]nc(-c3cccs3)c2[C@@H](c2cccc(O)c2)N1c1nccs1 | 5
15 | Cc1cc(NCc2noc(-c3ccsc3)n2)ccc1C(N)=O | 5
16 | CCc1ccc(NC(=O)Cn2c(=O)ncc3cc(S(=O)(=O)N4CCCC[C@@H]4C)ccc32)cc1 | 11
17 | COc1cc(C(=O)NC(C)(C)c2c(C)noc2C)on1 | 7
18 | Cc1ccc(CNC2CCN(C)CC2)c(OCc2ccco2)c1 | 3
19 | COc1ccc(-c2cc(C(=O)N[C@H]3CCN(c4ccc(=O)n(C)n4)C3)c(C)n2C)cc1 | 41
20 | C[C@H](NC(=O)c1ccco1)c1cc2c(cc1Br)OCCCO2 | -9
21 | O=S(=O)(c1ccco1)N1CC[C@H](Oc2ccccc2)C1 | 10
22 | COc1ccc(-c2cc(C(=O)N[C@H]3CCN(c4ccc(=O)[nH]n4)C3)c(C)n2C)cc1 | 58
23 | Cc1cc(-c2cncc(CN3CCCCC3)c2)ccc1F | 8
24 | Cc1cc(N)nc(Nc2ccc(Nc3ccccc3)cc2)n1 | 97
25 | O=C(CN1CCN(Cc2ccccc2F)C1=O)NC1CCCCCCC1 | -2
26 | Clc1ccc(Cl)c(-c2ccc(CNn3cnnc3)o2)c1 | 11

Row | SMILES | % Inhibition [%]
27 | C=CCOc1cc(C(=O)N2CCCCC2)cc2occc12 | 11
28 | CCOc1ncc(Br)cc1C(=O)O | -19
29 | Cc1cc2nnc(-c3nc4ccccc4[nH]3)c(N)n2n1 | -2
30 | COc1ccc(-n2ncc3c(NCCNC(=O)c4ccccc4Cl)nc(C)nc32)cc1 | -27
31 | O=C(NCc1ccco1)c1ccc2c(c1)OCO2 | -7
32 | C[C@H]1CCN(c2nc(-c3ccccn3)nc3c2CCC3)C1 | 93
33 | CCN1C(=O)Cc2cc(NC(=O)c3ccc(Br)o3)ccc21 | 12
34 | CC(C)c1nc(C(=O)Nc2[nH]c(=O)ncc2F)cs1 | 83
35 | CC1COCCC1NCc1ncn(Cc2cccc(F)c2)n1 (stereo unspecified) | -4
36 | C[C@@H](CNc1ncc(C(=O)N2CCOCC2)cc1Cl)c1nncn1C | -9
37 | COc1cccc(-c2nc(C)c(C(=O)Nc3nc(C(C)C)n[nH]3)s2)c1 | 10
38 | O=c1[nH]nc(-c2ccc3c(c2)CCC3)c2ccccc12 | -1
39 | O=C1C[C@H](c2cccnc2)c2cnn(C3CCCC3)c2N1 | 16
40 | CCC1CCCC(NS(=O)(=O)CCC(C)(C)C)C1 (stereo unspecified) | -12
41 | COc1ccc([C@@H]2C(C#N)(C#N)C23C(=O)CC(C)(C)CC3=O)cc1 | -12
42 | Cc1ccc(Nc2c(-c3cc4ccccc4cc3O)nc3ncccn23)cc1 | 6
43 | Cc1nsc2ncn(C[C@H](O)COCc3ccco3)c(=O)c12 | 8
44 | COc1cc(F)c(NCc2csc(C3CC3)n2)cc1OC | -21
45 | O=C(Cc1ccc(F)cc1)N[C@H](c1ccccc1)C1CC1 | 2
46 | COc1ccc(C(=O)N(C(=O)c2ccc(OC)cc2)c2c3c(nc4ccccc24)CCCC3)cc1 | 61
47 | CCc1ccc(CN2CCN(Cc3cccc(Oc4ccccc4)c3)CC2)cc1 | 8
48 | CC1CCCCC1OCCN1CCOCC1C(N)=O (stereo unspecified) | 7
49 | O=c1cc(-c2ccccc2)n(S(=O)(=O)c2ccccc2)o1 | -7
50 | COc1cccc(-n2c(C)cc(C(=O)N3CCNC(=O)CC3)c2C)c1 | -5
51 | CCN1CCC2CCC(C1)N2C(=O)Nc1ccc(OC2CCC2)c(F)c1 (stereo unspecified) | -18
52 | COc1ccc(CCNC(=O)CCCC(=O)NCc2ccccc2)cc1OC | -14

Row | SMILES | % Inhibition [%]
53 | Cc1cccc(C)c1Oc1ccccc1NC(=O)CCc1nnc[nH]1 | 4
54 | COCc1cc2nn(CC(=O)Nc3ccc4c(c3)OCO4)c(=O)n2c(-c2ccccc2)n1 | 12
55 | O=C(Cn1c(=O)n(-c2cc(F)cc(F)c2)c(=O)c2sccc21)NCc1ccc(F)cc1F | -2
56 | O=C(c1cncc(Br)c1)N1CC[C@H](c2nc(C3CCOCC3)no2)C1 | 10
57 | Cc1cc(=O)[nH]c(-n2nc(C3CC3)cc2NC(=O)c2ccc(C(C)(C)C)cc2)n1 | 52
58 | CC1([C@@](O)(C#CC[N+]2(C)CCCCC2)c2ccccc2)CCCC1 | 43
59 | NC(=O)C(NC(=O)c1cccc(Cl)c1)C(N)=O | 85
60 | COc1ccc(-c2cc(C(=O)Nc3ncc[nH]3)n[nH]2)cc1OC | 22
61 | CCc1nn(C)cc1CN(Cc1cccc(O)c1)C1CCC(O)CC1 (stereo unspecified) | -8
62 | O=C(COc1ccccc1)Nc1ccc2c(c1)C(O)=Nc1cccnc1O2 | 64
63 | CCOC(=O)c1cc(NC(=O)C(C)(C)NC(=O)OC(C)(C)C)c(F)cc1C | 8
64 | CC[C@@H](C(N)=O)N1CCN(Cc2nc(-c3cccs3)no2)CC1 | 7
65 | c1ccc(N2CCN(C3CCN(Cc4ccncc4)CC3)CC2)cc1 | -2
66 | Cc1ccc(NC(=O)Cn2c(C)cc(=O)c3sccc32)cc1Cl | -2
67 | CCc1cc(C(=O)N2CCCCC2)c2c(C)nn(-c3ccc(OC)cc3)c2n1 | 10
68 | O=S(=O)(NC1CCCCC1)c1ccc(Cl)c(S(=O)(=O)NC2CCCCC2)c1 | 6
69 | CN(C)CCCNCc1ccc(Cl)cc1Cl | -7
70 | CC(C)c1nc(CN(C)[C@@H](C)C(=O)Nc2nccs2)cs1 | 23
71 | Cc1cc(C)nc(NCCC[C@H]2CCCCO2)n1 | -15
72 | COc1cc([C@@H]2C=C(c3ccc(Cl)cc3)Nc3ncnn32)ccc1OCc1ccc(Cl)cc1 | 4
73 | COC(=O)c1c(NC(C)=O)c2cc(NC3CCOCC3)cnc2n1CCc1ccc(OC)cc1 | 61
74 | COc1ccc(CC[C@H](C)NC(=O)NCCCN2CCCC2=O)cc1 | 11
75 | O=C1Nc2ccc(Br)cc2C1=O | 13
76 | COc1ccc(-[n+]2c(-c3ccccc3)cn3c2CCC3)cc1 | 59
77 | COc1nc(NC[C@H]2CCCN2C(C)C)ncc1F | 83
78 | CN1CCN(C(=O)CNC(=O)c2cccc(Cl)c2)CC1 | 8

Row | SMILES | % Inhibition [%]
79 | COC(=O)C1(NC(=O)c2scnc2C)CCCCC1 | -5
80 | Cc1nn(-c2ncc(C(F)(F)F)cc2Cl)c(=O)n1-c1ccc(OCc2ccccc2)cc1 | -12
81 | CCOc1cc(CNC2CCN(C(C)=O)CC2)ccc1OCc1c(F)cccc1Cl | 13
82 | O=C(Nc1ccc(N2CCCC2)c(F)c1)C(=O)Nc1ccon1 | -13
83 | COCc1ncc(-c2noc(C3CC4CCC3C4)n2)c(N)n1 (stereo unspecified) | -14
84 | CC(=O)c1cccc(NC(=O)Cn2c(=O)n(CCc3ccccc3)c(=O)c3ccccc32)c1 | 10
85 | Cc1cc(CCC(=O)Nc2nnn[nH]2)ccc1Br | 10
86 | CC(C)c1cc(=O)[nH]c(-n2nc(C3CC3)cc2NC(=O)c2ccc(F)cc2)n1 | 89
87 | c1cn(C[C@@H]2CCCN2c2nc(C3CCCC3)ns2)nn1 | -8
88 | Clc1cccc(-c2c[nH]c([C@@H]3COCCN3C3CCOCC3)n2)c1 | -16
89 | Cc1ccc(CCC(=O)N2CC[C@H](C)S(=O)(=O)CC2)s1 | 9
90 | O=C(Nc1cccc(OCCn2cncn2)c1)[C@@H]1CCCc2ccccc21 | -19
91 | Cc1ccc(S(=O)(=O)c2c(NS(=O)(=O)c3ccc(F)cc3)n(CCc3ccccc3)c3nc4ccccc4nc23)cc1 | 103
92 | Cc1cccc(NC(=O)Cn2ccc(C(=O)Nc3cccc(C)c3C)n2)c1C | -11
93 | C[C@@H](C(=O)N1CCN(C/C=C/c2ccccc2)CC1)N1Cc2ccccc2C1=O | 0
94 | COc1cc(N2CCn3c(nc4ccccc43)C2)ccc1NC(=O)c1ccc(C)cc1 | -23
95 | Cc1cnccc1NCCNC1CCN(c2ccc3c(c2)CCC3)CC1 | 77
96 | COc1ccc(-n2ncc3c(N)c4c(nc32)CCCC4=O)cc1 | 11
97 | Cc1oc(-c2ccc(C(=O)Nc3cccc(Cl)c3C)cc2)nc1COc1ccccc1 | 9
98 | CCn1nccc1CN(C)C(=O)c1cc(S(=O)(=O)N(C)C)c(Cl)cc1Cl | -10
99 | Cn1n[n+](CC(=O)Nc2ccccc2Cl)c2ccccc21 | 3
100 | CCC(C)(CC)[C@@](O)(C#CC[N+]1(Cc2ccccc2)CCCCC1)c1ccccc1 | 22
101 | COc1ccc(-n2ncc(Oc3cccc(C)c3)c(Nc3cccc(C(=O)NCc4ccc(F)cc4)c3)c2=O)cc1 | 30
